According to PubChem BioAssay AID1345085 (National Center for Advancing Translational Sciences (NCATS), 2018):
Results filed as inconclusive are left out. Activity calls are given as the source filed them. Calls follow the shape of the dose curve; as a rule, active = well fitted cell-killing curve with a large enough effect; inconclusive = small, poorly fitted or top-dose-only effect, or effect the other way; inactive = no such curve, though single readings can be large or run the other way.
Also: nearly all actives have a fitted effect of over 55% in size.
Potency is read from the fitted curve at half-maximal effect.

The compounds below were run on Jar (assay: Confirmatory qHTS for gynecologic anti-cancer compounds from libraries of approved drugs and bioactive compounds). Details: gynecologic cancer cell panel viability, ATPlite luminescence, 48 h; series mostly up to 57.6 µM.
Outline: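 Cells (1,000/well) plated 16 h, then exposed 48 h at 37 °C to 11 concentrations (1:3) from 57.5 uM to 0.977 nM. Viability by ATPlite luminescence after 15 min; IC50 derived, with HEK 293T used for selectivity index.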
With `CCOc1cc2ncc(C#N)c(Nc3ccc(F)c(Cl)c3)c2cc1NC(=O)/C=C/CN(C)C` the Potency was 1.72 µM (active).
With `O=C(c1ccc(F)c(F)c1Nc1ccc(I)cc1F)N1CC(O)([C@@H]2CCCCN2)C1` the Potency was 21.7 µM (active).
`Cn1cc(-c2[nH]c3cc(NC(=O)[C@H](N)C4CCCCC4)cc4c3c2C=NNC4=O)cn1` was tested, and the Potency was 10.9 µM (active).
With `CNC(=O)c1ccccc1Nc1nc(Nc2ccc(N3CCOCC3)cc2OC)ncc1Cl` the Potency was 19.3 µM (active).
`Nc1nc(=S)c2[nH]cnc2[nH]1` was tested, and the Potency was 9.68 µM (active).
